From PubChem
In the library only some 4.1% were active in any assay of this set; here they are far more common.
DAX1 inh-1 – inhibitors of human orphan nuclear receptor DAX1 (NR0B1) | HEK293 Gal4-DAX1 luciferase reporter, luminescence | AID 504766 | 0.99% of 340,000 active | P51843 | inhibition, % at 6.75 µM;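 active means inhibition above the mean over all tested compounds plus 3 SD, cut at about 4.2% in these data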;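 further: 0% = DAX1-transfected cells with DMSO and 100% = empty-vector control cells with DMSO; inhibition shows as a rise in luminescence from relieved DAX1 repression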
ssDAF12 agonist – activates DAF-12 receptor from parasite S. stercoralis; AID 652126; 1% of 370,000 active; activation, % at 6.8 µM; HEK293 ssDAF-12/GRIP1 lit1-tk-luc reporter, luminescence; % of 3 µM dafachronic acid response;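 active means activation above the mean over all tested compounds plus 3 SD, cut at about 0.9% in these data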;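 further: 0% = DMSO-only wells and 100% = 3 µM delta7-dafachronic acid wells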
hcDAF12 agonist – activators of H. contortus DAF-12 nuclear receptor. HEK293 hcDAF-12 lit1-tk-luc reporter, luminescence; 0% DMSO, 100% Δ7-dafachronic acid. activation, % at 6.8 µM. 1.4% of 370,000 active. AID 652067;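 active means activation above the mean of all tested compounds plus 3 SD, cut at about 5.5% in these data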;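 further: 100% = response to 3 µM Δ7-dafachronic acid high control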
hgDAF-12 ag – activates the H. glycines DAF-12 receptor ligand-binding domain. HEK293 GAL4-hgDAF12 UAS-luciferase reporter, agonist luminescence; normalized to butyrate control. activation, % at 6.8 µM. 1.8% of 370,000 active;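 active means activation above a cutoff set at the mean of all screened compounds plus 3 SD, cut at about 10% in these data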;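 further: 0% = DMSO wells and 100% = sodium butyrate wells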
DAX1 inh-2 – inhibitors of DAX1 repression of SF-1 activated StAR promoter | HEK293T StAR-luciferase reporter, SF-1/DAX-1 repression relief | inhibition, % at 6.8 µM | 1.1% of 370,000 active;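 active means inhibition above the mean over all tested compounds plus 3 SD, cut at about 3.6% in these data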;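 further: 0% = DAX-1 cells with DMSO and 100% = cells lacking DAX-1 with DMSO; higher inhibition means more luminescence from relief of DAX-1 repression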
DAX1 inh confirm – confirmation of human DAX1 (NR0B1) inhibitors; AID 652134; HEK293T StAR-promoter luciferase reporter, SF-1/DAX-1 repression; shares compounds with DAX1 inh-2; inhibition, % at 6.8 µM; 87% of 2,400 active;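 active means inhibition above the average of every tested compound plus 3 SD, cut at about 3.8% in these data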;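 further: 0% = DAX-1 cells with DMSO and 100% = no DAX-1 control cells with DMSO; active compounds raise luminescence by relieving repression of the StAR reporter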
SF1 AF2mut Luc – counter-screen for DAX1 inhibitors: nonselective inhibitors with SF-1 AF2 mutant; shares compounds with DAX1 inh-2; HEK293 StAR-luciferase, luminescence; inhibition, % at 6.8 µM; 78% of 2,400 active;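 active means inhibition above the mean of all tested compounds plus 3 SD, cut at about 3% in these data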;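 further: 0% = DAX-1 transfected cells with DMSO and 100% = cells without DAX-1 with DMSO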
LXR ag – activates human LXR-beta, counter-screen for hcDAF-12 agonists; activation, % at 6.8 µM; AID 743027; 3,400 tested, under 10 active; HEK293 Gal4-LXR tk-luc reporter, luminescence, 24 h; normalized: DMSO 0%, positive control 100%; shares compounds with hcDAF12 agonist;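 active means mean percent activation of the reporter above a cutoff set as the average over tested compounds plus their standard deviation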
Target sequence (P55055 whole entry, looked up, the tested form may be a part): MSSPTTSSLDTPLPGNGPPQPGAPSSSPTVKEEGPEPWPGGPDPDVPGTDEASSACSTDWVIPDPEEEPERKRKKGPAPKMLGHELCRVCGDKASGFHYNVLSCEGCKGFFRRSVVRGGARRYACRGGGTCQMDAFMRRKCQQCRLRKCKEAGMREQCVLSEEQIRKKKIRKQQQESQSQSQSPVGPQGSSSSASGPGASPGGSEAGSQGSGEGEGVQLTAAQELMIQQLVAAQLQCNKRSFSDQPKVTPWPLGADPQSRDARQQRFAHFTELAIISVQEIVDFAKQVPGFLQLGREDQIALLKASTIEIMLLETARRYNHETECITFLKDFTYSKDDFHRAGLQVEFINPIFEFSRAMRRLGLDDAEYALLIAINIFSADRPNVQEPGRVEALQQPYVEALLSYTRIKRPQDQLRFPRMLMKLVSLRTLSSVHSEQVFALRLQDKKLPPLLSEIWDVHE
hcDAF12 ag – hcDAF-12 agonism, confirmation assay. HEK293 hcDAF-12 lit1-tk-luc reporter, luminescence; % of Δ7-dafachronic acid response. activation, % at 6.8 µM. 61% of 3,400 active. AID 743032. shares compounds with hcDAF12 agonist;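 active means mean activation across triplicate tests above the threshold derived from the earlier primary screen, cut at about 5.5% in these data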;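 further: 0% = DMSO only wells and 100% = 3 µM Δ7-dafachronic acid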
hgDAF12 conf – confirmation of H. glycines DAF-12 agonists | activation, % at 6.8 µM | HEK293 GAL4-hgDAF12 luciferase reporter, agonist mode; percent of butyrate response | shares compounds with hgDAF-12 ag | 80% of 3,300 active;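 active means mean activation over triplicate wells above the hit cutoff derived from the earlier primary screen, cut at about 11% in these data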;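 further: 0% = DMSO low control and 100% = 2 mM sodium butyrate high control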
LXRb DAF12 ctr – activates human LXR-beta, counter-screen for DAF-12 agonists | shares compounds with hgDAF-12 ag | HEK293 Gal4-LXR luciferase reporter, 24 h | activation, % at 6.8 µM | 3,300 tested, under 10 active | AID 743051;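 active means mean activation of the triplicate above a set limit carried over from the primary screen, none filed active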
Active calls of the source: *; · = no result given; ! = repeats disagree.

SMILES	DAX1 inh-1	ssDAF12 agonist	hcDAF12 agonist	hgDAF-12 ag	DAX1 inh-2	DAX1 inh confirm	SF1 AF2mut Luc	LXR ag	hcDAF12 ag	hgDAF12 conf	LXRb DAF12 ctr
Cc1cc([N+](=O)[O-])ccc1NC(=O)c1csc(C)c1C	3	0	3	19*	5.5*	4.5*	2.9*	·	·	19*	1
c1ccc2sc(NN=C3CCCCCC3)nc2c1	1	1	12*	13*	5.2*	5.4*	1	2	11*	6	1
Cn1c(=N)n(CC(=O)c2cccs2)c2ccccc21	4	1	15*	17*	6.0*	4.3*	4.0*	1	9.5*	13*	0
CCC(=O)Nc1cccc(-c2ccc(N3CCCCC3)nn2)c1	-1	0	5.9*	14*	15*	10*	4.7*	·	·	15*	1
O=C(N/N=C/c1ccc2c(c1)OCO2)c1cccnc1	1	0	0	5	0	·	·	·	·	·	·
CC(=O)OCCC(CC(C)C)NC(=O)[C@H](CC(C)C)NC(=O)OCc1ccccc1 (stereo not given in full)	·	-1	2	0	·	·	·	·	·	·	·
COc1ccc(C(CNC(=O)c2ccc(S(=O)(=O)N3CC(C)CC(C)C3)cc2)N(C)C)cc1 (stereo not given)	1	-2	0	2	3	·	·	·	·	·	·
Cc1cc(C(=O)CSc2nncs2)c(C)n1Cc1ccco1	-2	0	5	16*	4.8*	9.8*	5.3*	·	·	13*	1
Cc1ccccc1CS(=O)(=O)Cc1ccc(C(=O)Nc2ccc(F)cc2F)o1	·	-1	-2	-3	-2	·	·	·	·	·	·
CCCC(=O)N1CCC1(C)C(=O)Nc1ccc2c(c1)CCN2C(C)=O (stereo not given)	·	-1	0	-1	-1	·	·	·	·	·	·
CC(C)(C)NC(=O)C(c1ccncc1)n1c(-c2ccc(C(F)(F)F)cc2)nc2ccccc21 (stereo not given)	·	1.4*	9.2*	17*	11*	11*	7.9*	1	5	17*	1
c1ccc2c(c1)NC1(CCCCCC1)n1c-2nc2ccccc21	1	-1	3	10	2	·	·	·	·	·	·
Cc1ccc2cc(CCNC(=O)c3cccs3)c(=O)[nH]c2c1C	3	-1	4	19*	5.6*	6.8*	3.7*	·	·	18*	1
COc1cccc(CCNC(=O)c2cc(COc3ccc(C)c(C)c3)on2)c1OC	4.4*	0	4	14*	4.6*	7.8*	3.4*	·	·	16*	1
COC(=O)[C@H]1C[C@]2(C(/C=C(\C)CCC=C(C)C)S(=O)(=O)c3ccccc3)c3ccccc3N[C@H]2N1 (stereo not given in full)	·	-2	-1	-1	·	·	·	·	·	·	·
CCCC12CN3CCN(CC(C3)/C1=N\NC(=O)Nc1ccccc1)C2	0	-1	1	1	0	·	·	·	·	·	·
N/C(=N\OC(=O)c1ccc2ccccc2c1)c1ccccc1Cl	2	0	4	14*	8.8*	1	3.5*	·	·	13*	0
CC(=O)CC[C@H]1CC[C@]2(CCCN(C(=O)c3ccccc3)C2)O1	·	-1	0	1	0	·	·	·	·	·	·
